For seven compounds, z-score and composite z-score results are on record in PubChem BioAssay.

Several values for one entry are separate records, joined by “and”; a condition that tells them apart may be missing. Equal values may be shown once. Activity calls are given as the source filed them. Unless noted, how the calls were made is not given here.

A short description of assay [1]: A549 cell viability effects, profiling panel, calcein-AM fluorescence, 48 h, basal (AID 1162). Further: test concentration not given here. The note with it: higher = more signal.
A short description of assay [2]: adipocyte viability effects, profiling panel, cell-based, 3T3-L1 adipocytes, calcein-AM fluorescence, 48 h, basal (AID 1163). Further: test concentration not given here. The note with it: 3T3-L1 adipocytes viability, higher = more signal.
Assay [3] in a line: HepG2 cell viability effects, profiling panel, calcein-AM fluorescence, 48 h, basal (AID 1164). Further: test concentration not given here. The note with it: higher = more signal.
Assay [4] is described as follows: MM1S cell viability effects, profiling panel, calcein-AM fluorescence, 48 h, basal (AID 1165).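 Further: viability of MM1S multiple myeloma cells under basal unstimulated conditions; test concentration not given here.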 The note with it: higher = more signal.
Assay [5] in a line: basal RPMI8226 viability, no added stimulus, profiling panel, cell-based, calcein-AM fluorescence, 48 h, PK04 Diversity Set (AID 1166).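 Further: cells grown under basal conditions without added stimulus; test concentration not given here.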 The note with it: RPMI8226 myeloma viability, higher = more signal.
Assay [6] can be described thus: basal HepG2 mitochondrial membrane potential changes, profiling panel, cell-based, JC-1 fluorescence, 24 h, 100 nL compound (AID 1167). Further: test concentration not given here. To be noted: higher = more signal.
Assay [7] can be described thus: basal 3T3-L1 adipocyte mitochondrial potential changes, profiling panel, cell-based, JC-1 fluorescence, 3T3-L1 adipocytes, 24 h, 100 nL compound (AID 1168). Further: test concentration not given here. To be noted: JC-1 mitochondrial fluorescence, higher = more signal, called active from +8 up or from −8 down.
The nature of assay [8]: basal RPMI8226 mitochondrial membrane potential changes, profiling panel, cell-based, JC-1 fluorescence, 24 h, 100 nL compound (AID 1169). Further: test concentration not given here. To be noted: RPMI8226 myeloma, JC-1 mitochondrial potential fluorescence, higher = more signal.
Assay [9] is described as follows: basal MM1S mitochondrial membrane potential changes, profiling panel, cell-based, JC-1 fluorescence, 24 h, 100 nL compound (AID 1170). Further: test concentration not given here. The note with it: higher = more signal.
A short description of assay [10]: A549 lung cancer cell viability effects, profiling panel, resazurin fluorescence, 24 h, PK04 Diversity Set (AID 1171). Further: test concentration not given here. The note with it: higher = more signal, called active from +8 up or from −8 down.
A short description of assay [11]: HepG2 liver cancer cell viability effects, profiling panel, resazurin fluorescence, 24 h, PK04 Diversity Set (AID 1172). Further: test concentration not given here. To be noted: higher = more signal.
Assay [12] in a line: basal S. cerevisiae growth modulation, no modifier, primary screen, OD600, strain BY4716, 24 h, basal condition (AID 1173). The note with it: OD600, 24 h, higher = more signal, called active from +8 up or from −8 down.
The nature of assay [13]: MM1S myeloma cell viability, profiling panel, resazurin fluorescence, basal, 24 h, PK04 Diversity Set (AID 1174).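 Further: MM1S multiple myeloma cell line; test concentration not given here.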 To be noted: higher = more signal, called active from +8 up or from −8 down.
Assay [14] deals with Dihydroorotate dehydrogenase (quinone), mitochondrial (Plasmodium falciparum (isolate 3D7)) (UniProt Q08210). Kind of assay: PfDHODH enzyme inhibitors, primary screen, biochemical, C-terminal His tag, absorbance 600 nm (AID 1175).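 Further: recombinant parasite enzyme with a five histidine tag at its C terminus; test concentration not given here.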 To be noted: DCIP absorbance 600 nm, higher = more signal, called active from +8 up or from −8 down.
The nature of assay [15]: P. aeruginosa biofilm formation inhibitors, primary screen, strain PAO1, LB-PBS medium, absorbance 600 nm (AID 1176). Further: test concentration not given here. The note with it: P. aeruginosa PAO1 growth/biofilm, A600, 12 h; higher = more signal.
A short description of assay [16]: S. cerevisiae RM11-1a growth modifiers, primary screen, strain RM11-1a, OD600, basal, 24 h (AID 1177).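 Further: cultures grown under basal conditions with no added stressor; test concentration not given here.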 To be noted: OD600, 24 h, higher = more signal, called active from +8 up or from −8 down.
The nature of assay [17]: E. coli acrAB mutant growth effects, primary screen, E. coli filamentation inducers, strain DRC39, OD650, 24 h (AID 1178).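 Further: growth measured as culture turbidity by optical density at 650 nm; test concentration not given here.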 The note with it: higher = more signal, called active from +8 up or from −8 down.
The nature of assay [18]: E. coli acrAB mutant growth effects, primary screen, E. coli filamentation inducers, strain DRC39, OD650, 48 h (AID 1179).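 Further: screen aims at cell division blockers that make cells filament.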 To be noted: E. coli DRC39 delta-acrAB growth, higher = more signal, called active from +8 up or from −8 down.
Assay [19] in a line: RPMI8226 myeloma cell viability, profiling panel, resazurin fluorescence, basal, 24 h, PK04 Diversity Set (AID 1180).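 Further: RPMI8826 multiple myeloma cell line at 5000 cells per well; test concentration not given here.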 The note with it: higher = more signal.
The target of assay [20] is E3 ubiquitin-protein ligase XIAP (Homo sapiens) (UniProt P98170). Kind of assay: XIAP binders, primary screen, biophysical, small-molecule microarray, fluorescence 635 nm (AID 1181).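 Further: score merges 667 nm emission and signal to noise over triplicate slides.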 To be noted: small-molecule microarray binding, higher = more signal.
Sequence of E3 ubiquitin-protein ligase XIAP (Homo sapiens) (P98170 whole entry, looked up): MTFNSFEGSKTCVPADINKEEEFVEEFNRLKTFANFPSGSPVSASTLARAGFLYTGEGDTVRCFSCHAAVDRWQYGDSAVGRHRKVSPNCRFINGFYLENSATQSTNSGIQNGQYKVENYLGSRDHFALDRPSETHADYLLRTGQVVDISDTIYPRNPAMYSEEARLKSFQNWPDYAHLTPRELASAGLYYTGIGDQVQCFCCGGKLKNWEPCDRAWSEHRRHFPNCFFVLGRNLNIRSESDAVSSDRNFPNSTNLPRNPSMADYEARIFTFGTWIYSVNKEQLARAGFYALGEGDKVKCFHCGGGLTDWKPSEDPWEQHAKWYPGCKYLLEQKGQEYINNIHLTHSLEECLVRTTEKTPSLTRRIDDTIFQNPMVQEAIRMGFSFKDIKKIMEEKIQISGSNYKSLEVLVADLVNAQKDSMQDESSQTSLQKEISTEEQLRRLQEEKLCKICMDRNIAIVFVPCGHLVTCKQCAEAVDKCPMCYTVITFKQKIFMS

Sequence of Dihydroorotate dehydrogenase (quinone), mitochondrial (Plasmodium falciparum (isolate 3D7)) (Q08210 whole entry, looked up): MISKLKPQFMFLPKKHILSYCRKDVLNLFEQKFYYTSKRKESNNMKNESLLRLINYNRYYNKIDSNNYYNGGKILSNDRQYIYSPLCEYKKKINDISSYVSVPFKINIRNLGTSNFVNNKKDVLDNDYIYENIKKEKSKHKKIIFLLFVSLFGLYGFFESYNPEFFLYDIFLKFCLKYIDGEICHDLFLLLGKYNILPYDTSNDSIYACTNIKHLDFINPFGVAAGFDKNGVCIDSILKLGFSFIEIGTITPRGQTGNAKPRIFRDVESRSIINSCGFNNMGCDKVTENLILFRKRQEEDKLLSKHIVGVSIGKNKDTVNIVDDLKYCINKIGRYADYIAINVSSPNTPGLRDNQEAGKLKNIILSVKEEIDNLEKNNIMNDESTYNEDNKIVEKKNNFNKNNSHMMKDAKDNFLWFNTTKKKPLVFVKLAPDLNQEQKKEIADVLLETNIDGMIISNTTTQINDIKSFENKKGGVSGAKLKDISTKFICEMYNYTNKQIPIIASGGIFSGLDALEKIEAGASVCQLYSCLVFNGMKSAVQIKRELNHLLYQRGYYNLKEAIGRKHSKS

With `COC(=O)c1c2oc(c1C(=O)OC)C(=O)N[C@@H](Cc1ccccc1)Cn1cc(nn1)C1(CCCCC1)NC(=O)N[C@H](CO)CC2`, the z-score is 2.13 and 1.06 in [1]; -0.29 and 0.184 in assay [2]; 0.893 and 0.0236 in [3]; 0.434 and -0.392 in assay [4]; 1.51 and -1.13 in assay [5]; 1.09 and 4.63 in [6]. In addition, the z-score in [7] was 0.354 (inactive) and -0.852 (inactive); in [8], -0.0874 and -0.0745; in [9] it was 0.559 and -0.594; in [10], 0.976 (inactive) and 1.37 (inactive); in [11] it was 1.61 and 1.46; in assay [12] it was -4.6 (inactive) and 0.628 (inactive). For the same compound, the z-score in assay [13] was 0.74 (inactive) and 2.29 (inactive); in [15], 1.33 (inactive) and 0.997 (inactive); in assay [16], -0.0882 (inactive) and -0.376 (inactive); in [17], 1.89 (inactive) and 0.153 (inactive); in assay [18] it was 1.56 (inactive) and 0.279 (inactive); in [19] it was 0.688 and 2.64. Moreover, the composite z-score in [14] is 0.338 (inactive) and 0.282 (inactive); in assay [20], 0.065 and -0.0187.

Take `C=C[C@@H](OC)[C@H](O)c1ccc(OCCO)cc1`: the z-score in [1] is 0.143 and 0.72; in [2], -0.434 and 0.971; in [3], 0.124 and 0.628; in assay [4], 0.663 and 0.916; in assay [5], -0.486 and 0.64; in assay [6] it was -0.244 and 0.904. Further, the z-score is 0.36 (inactive) and -1.97 (inactive) in assay [7]; -0.982 and -0.69 in assay [8]; 0.88 and -1.28 in [9]; -0.133 (inactive) and -0.135 (inactive) in assay [10]; 0.242 and 0.884 in assay [11]; -5.46 (inactive) and -6.32 (inactive) in [12]. For the same compound, the z-score in assay [13] was -0.154 (inactive) and 0.883 (inactive); in assay [15] it was 0.519 (inactive) and 1.64 (inactive); in [16], 0.526 (inactive) and -2.73 (inactive); in assay [17], 0.0235 (inactive) and 1.08 (inactive); in assay [18] it was 0.121 (inactive) and 1.48 (inactive); in assay [19], -0.121 and 1.36. Further, the composite z-score is 0.358 (inactive) and -0.456 (inactive) in assay [14]; -0.19 and -0.102 in [20].

In the case of `CC(=O)OC[C@H]1O[C@H](C#CC(C)(C)C)C=C[C@@H]1OC(C)=O`, the z-score in assay [1] was -0.327; in assay [2], -0.274; in assay [3] it was -0.24; in assay [4], -3.02; in [5], -1.73; in assay [6], -0.888. For the same compound, the z-score in assay [7] was 0.386 (inactive); in assay [8], -0.776; in assay [9] it was 0.085; in assay [10], -0.595 (inactive); in assay [11] it was -0.374; in assay [12], -0.854 (inactive). The z-score in assay [13] is -0.756 (inactive); in assay [15], -0.151 (inactive); in assay [16] it was -0.066 (inactive); in [17] it was 0.545 (inactive); in assay [18], 0.221 (inactive); in [19] it was -0.26. Further, the composite z-score in [14] is -0.187 (inactive); in [20], 0.0237.

Turning to `CCOC(=O)[C@@H]1CC2O[C@]23C[C@@H]1C(=O)N1CCC[C@@H]1[C@H]3O[Si](C)(C)C(C)(C)C` (stereo not given in full), the z-score in assay [1] was -0.889 and -0.825; in [2] it was 0.838 and 0.26; in assay [3] it was -0.526 and -0.885; in [4] it was 0.0049 and -3.22; in assay [5], -0.55 and -0.467; in [6], -0.904 and -1.08. Further, the z-score in [7] is -0.744 (inactive) and -0.631 (inactive); in [8] it was -0.387 and -0.407; in assay [9], 0.781 and -1.86; in [10] it was -0.438 (inactive) and -0.287 (inactive); in [11], -0.464 and -0.0421; in [12], -0.648 (inactive) and -2.06 (inactive). Besides, the z-score in [13] was -0.645 (inactive) and -0.942 (inactive); in assay [15], 0.167 (inactive) and 0.0117 (inactive); in assay [16], -0.159 (inactive) and -0.702 (inactive); in assay [17] it was 0.215 (inactive) and -0.512 (inactive); in assay [18], -0.215 (inactive) and -0.122 (inactive); in [19], -0.586 and -0.593. The composite z-score in assay [14] is -0.0009 (inactive) and -0.513 (inactive); in assay [20] it was 0.0618 and -0.142.

On to `COC(=O)C1=C(C)N(Cc2ccccc2)[C@]23O[C@](C(=O)OC)(C(=O)N2[C@@H]1c1ccccc1)[C@H]1C(=O)N(c2ccccc2)C(=O)[C@H]13`, for which the z-score in assay [1] is 0.0342 and 1.13; in assay [2] it was 0.513 and 1.12; in [3], -0.254 and -0.339; in assay [4], 0.149 and 0.0697; in assay [5], -0.483 and 0.292; in assay [6], 0.369 and 0.573. Moreover, the z-score in [7] was 0.658 (inactive) and 0.885 (inactive); in [8], -0.749 and -0.197; in [9], 0.702 and 0.235; in assay [10] it was 0.376 (inactive) and -0.0028 (inactive); in assay [11], 0.652 and 1.12; in [12] it was -1.07 (inactive) and -1.3 (inactive). Also, the z-score in [13] was 0.965 (inactive) and -0.165 (inactive); in assay [15], -0.2 (inactive); in [16], -0.215 (inactive) and 0.133 (inactive); in assay [17], -0.308 (inactive) and 0.166 (inactive); in assay [18], -0.306 (inactive) and 0.155 (inactive); in assay [19] it was 0.709 and 0.102. For the same compound, the composite z-score in [14] was -0.047 (inactive) and -0.335 (inactive); in [20] it was -0.0346 and -0.316.

In the case of `CCOC(=O)c1ccc(NC(=O)O[C@H]2[C@H](OC(=O)Nc3ccccc3)[C@H](OC(=O)Nc3ccccc3)[C@@H](OC)O[C@@H]2CO)cc1`, the z-score was -0.299 and -1.3 in assay [1]; 0.207 and 0.7 in [2]; -1.02 and -1.9 in assay [3]; -1.08 and -3.02 in assay [4]; -0.636 and -3.24 in assay [5]; -0.171 and -1.02 in [6]. Also, the z-score is 1.31 (inactive) and -0.302 (inactive) in assay [7]; -0.396 and -0.968 in assay [8]; -0.45 and -1.27 in [9]; -1.11 (inactive) and -3.2 (inactive) in [10]; -1.03 and -1.82 in [11]; 0.645 (inactive) and -0.301 (inactive) in [12]. In addition, the z-score in [13] was -1.75 (inactive) and -3.01 (inactive); in assay [15], 2.37 (inactive) and 1.74 (inactive); in assay [16], 2.14 (inactive) and 0.971 (inactive); in [17], -0.468 (inactive) and 0.363 (inactive); in assay [18], 0.496 (inactive) and -0.189 (inactive); in assay [19] it was -1.53 and -2.7. The composite z-score was -0.299 (inactive) and -0.597 (inactive) in assay [14]; 0.23 and 0.108 in assay [20].

`CC(CO)N1C(=O)[C@@H]2C3C(=O)OCCC=C[C@H]3OC23C=CCN(C(C)(C)C)C(=O)[C@@H]13` (stereo not given in full): the z-score in assay [1] is -0.418 and -0.461; in assay [2], -0.142 and -0.791; in assay [3], -1.27 and -0.487; in [4], -0.388 and 0.885; in [5], -0.0799 and 0.143; in [6], -0.985 and -1.27. Besides, the z-score in assay [7] is -0.105 (inactive) and -0.534 (inactive); in assay [8], 0.914 and -0.0183; in [9], 0.157 and -0.365; in [10] it was -0.731 (inactive) and -0.299 (inactive); in [11], -0.0539 and 0.0517; in assay [12] it was 1.97 (inactive) and -0.0328 (inactive). Further, the z-score is -1.28 (inactive) and -0.719 (inactive) in [13]; -0.317 (inactive) and 0.329 (inactive) in assay [15]; 1.01 (inactive) and -1.12 (inactive) in assay [16]; -0.57 (inactive) and -0.149 (inactive) in [17]; -0.672 (inactive) and -0.246 (inactive) in [18]; -0.896 and -0.817 in [19]. For the same compound, the composite z-score in assay [14] is -7.96 (inactive) and -3.06 (inactive); in assay [20], -0.157 and 0.517.
